Data from PubChem BioAssay AID1981 (Southern Research Specialized Biocontainment Screening …, 2009).
Out of some 2,200 compounds screened, about 480 (22%) were called active. How the calls were made is not given here. The list is a sample of the results. Measured potencies and affinities stand elsewhere.

Assay: S. Typhimurium GFP fluorescence modified counterscreen for PhoP regulon inhibitor project dose response (AID 1981)
Conditions: 4 h; series mostly up to 150 µM

Compound	outcome
CCC(Sc1ncccc1C(=O)OC(C)C)C(=O)N1CCOCC1 (centres undefined)	inactive
O=C(CSc1ccc2c(c1)OCCO2)NCCc1ccc(Cl)cc1Cl	inactive
CCOC(=O)/C(=C/C=C/c1ccccc1)NC(=O)c1ccccc1	inactive
Cc1[nH]c2ccccc2c1/C=N/O	inactive
COc1ccc2[nH]c(S(=O)Cc3ncc(C)c(OC)c3C)nc2c1 (centres undefined)	inactive
Oc1ccc(-c2n[nH]c(=S)n2-c2ccc3c(c2)OCCO3)c(O)c1	inactive
Cc1ccc(Nc2nc(CSc3nnc(-c4cccnc4)n3-c3ccccc3F)cs2)cc1	inactive
COc1ccc(OC)c(S(=O)(=O)N(C)CC(=O)N2CCc3ccccc3C2)c1	inactive
COc1cc(C)nc(Nc2nc(C)c(C(C)=O)s2)n1	inactive
COC(OC)c1nc(SCC(=O)Nc2cccc(Cl)c2)ncc1C(=O)O	inactive
C#CCn1cc(/C=N/Nc2nc3ccccc3[nH]2)c2ccccc21	inactive
C(=C\c1ccccc1)/C=N/Nc1nc2ccccc2[nH]1	inactive
CCN(CC)c1ccc(/C=N/NC(=S)NCc2ccccc2)c(O)c1	inactive
CN(c1cccc(Cl)c1)S(=O)(=O)c1cccc(C(=O)Nc2nc3ccccc3[nH]2)c1	inactive
CN1CCN(S(=O)(=O)c2ccc(-c3ccccc3)cc2)CC1	inactive
COc1ccc(C2=Nc3cccc4cccc(c34)N2)cc1	inactive
Cc1ccc(CNC(=O)c2cccc(S(C)(=O)=O)c2)cc1	inactive
COc1ccc(-c2nnc(SCC(=O)NCc3ccco3)o2)cc1	inactive
Cc1ccc(S(=O)(=O)NCCC(=O)OCn2nnc3ccccc3c2=O)cc1	inactive
CN1/C(=C/C=N/NC(=O)c2ccc([N+](=O)[O-])cc2)C(C)(C)c2ccccc21	inactive
CN1/C(=C/C2CC(=O)N(c3cccc4ccccc34)C2=O)C(C)(C)c2ccccc21 (centres undefined)	inactive
COC(=O)c1cc(C#N)c(Oc2cccc(C)c2C)nc1C	inactive
Cc1c(/C=C/C(=O)c2ccccc2)cnn1C	inactive

Compound	outcome
O=C1c2ccccc2C2=Nc3ccccc3SC(c3cccc(F)c3)C12 (centres undefined)	inactive
Cn1c(N)c(C(=O)COC(=O)C2CCCCC2)c(=O)n(C)c1=O	inactive
COc1ccccc1NCCC(=O)OCC(=O)NC1CCCCCC1	inactive
O=c1c2ccccc2nc(-c2ccco2)n1-c1nccs1	inactive
CNc1nc(Sc2ccccc2)cc(C(F)(F)F)n1	inactive
CC(=O)Nc1c(C#N)c(C(C)(C)C)cn1C	inactive
CCOC(=O)c1ccc(N2CCN(c3ccc(F)cc3)CC2)c(NC(=O)Nc2cccc(OC)c2)c1	inactive
COc1ccccc1-c1c(C#N)c(N)nc2c1CCc1ccccc1-2	inactive
CCOC(=O)Cc1ccc2sc(-c3ccccc3)nc2c1	inactive
CCOC(=O)CSc1nc2c(sc(=S)n2-c2ccccc2)c(=O)n1-c1ccc(OC)cc1OC	inactive
Cc1ccc2cc(C(=O)O)c(C)nc2c1	inactive
COc1cccc(C=NCC(C)N=Cc2cccc(OC)c2O)c1O (centres undefined)	inactive
N/C(=N\OC(=O)Nc1ccc(Cl)cc1)c1ncc(C(F)(F)F)cc1Cl	inactive
N#C/C(=C\c1ccc(F)c(F)c1)C(=O)NC1CCCCC1	inactive
N#CC(C#N)=c1ccc2c(c1)NC1(CCCCC1)N=2	inactive
CCCCCCCSc1cc(OC)c(CCN(C)C)cc1OC	inactive
CCCCn1nnnc1NCc1cc(OC)c(OC)cc1OC	inactive
COc1ccccc1NS(=O)(=O)c1cc(NC(=S)Nc2cc(C)cc(C)c2)ccc1Cl	inactive
COc1ccc(CCNC(=O)c2ccc(CN3CCOCC3)cc2)cc1	inactive
CN(C(=S)Nc1ccc(Oc2ccccc2)cc1)c1ccc(O)cc1	inactive
OCCN(CCO)CC(O)Cn1c2ccccc2c2ccccc21 (centres undefined)	inactive
O=S(=O)(c1ccccc1)N(CC(O)Cn1c2ccccc2c2ccccc21)c1ccccc1 (centres undefined)	inactive
CCOC(=O)C1CCCN(S(=O)(=O)c2ccc(Br)c(OC)c2)C1 (centres undefined)	inactive

Compound	outcome
Cc1cc(C)nc(N2CCCC(C(=O)Nc3ccc4nc(C)c(C)nc4c3)C2)n1 (centres undefined)	inactive
Nc1nnc(SCc2ccc3c(c2)OCO3)s1	inactive
O=C(c1cn(-c2ccccc2)nc1-c1cccnc1)N1CCCCC1	inactive
Cc1cccc(-n2nc3c(c2NC(=O)c2ccco2)CSC3)c1C	inactive
O=[N+]([O-])c1nn(-c2cccc(Cl)c2)n(O)c1=NCc1cccnc1	inactive
Cc1nc(N2CCN(c3ccccc3)CC2)nc2c1C(=O)CC(C)C2 (centres undefined)	inactive
Cc1ccccc1NC(=S)NC1CCN(Cc2ccccc2)CC1	inactive
CCCCC1(CCCC)C(=O)NC(=Nc2cccc(C)c2)NC1=O	inactive
CCn1cc(C(=O)O)c(=O)c2cc(F)c(N3CCN(C(=S)NC(=O)c4ccccc4Cl)CC3)cc21	inactive
O=C(Cn1cnc2scc(-c3ccccc3)c2c1=O)N1CCOCC1	inactive
Cc1ccccc1-n1nc(-c2ccc(N)cc2)cc1N	inactive
N#CCOC(=O)c1sccc1-n1cccc1	inactive
COc1ccc(/C=C(\NC(=O)/C=C/c2ccco2)C(=O)NCCc2nc3ccccc3[nH]2)cc1	inactive
S=C(NCc1cccnc1)Nc1ccc(Cl)cc1	inactive
O=[N+]([O-])c1ccc(Sc2nc3ccccc3o2)c([N+](=O)[O-])c1	inactive
COc1ccc(-c2csc(NCc3ccco3)n2)cc1	inactive
N#CC1=C(N)SC(N)=C(C#N)C1c1ccc([N+](=O)[O-])cc1	inactive
COc1cccc2c(=O)c3c(cnn3C)n(C)c12	inactive
COc1ccc(-c2cc(C(=O)O)[nH]n2)cc1OC	inactive
Cn1c(-c2ccc(N)cc2)nc2ccccc21	inactive
CCC(=O)NC1=C(NC(C)c2ccccc2)C(=O)c2ccccc2C1=O (centres undefined)	inactive
COC(=O)c1sc2ccccc2c1-n1cccc1C(=O)C(=O)Nc1ccc(Cl)cc1	inactive
Cn1c(=O)n(CC(=O)Nc2ccccc2)c2ccccc21	inactive

Compound	outcome
COc1ccc(C(=O)Nc2cc(C)ccc2NC(=O)COc2ccccc2)cc1	inactive
CCN(Cc1ccccc1)C(=O)CN1C(=S)NC(C)(C)CC1C (centres undefined)	inactive
CCOC(=O)Cn1nnnc1C(C(C)C)N(Cc1cccs1)Cc1cc2cc(C)ccc2[nH]c1=O (centres undefined)	inactive
CCN(CC)C(=O)CP(=O)(c1ccccc1)c1ccccc1	inactive
Cc1cc(C2=NNC(=NC3CC3)SC2)c(C)n1-c1ccccc1	inactive
Nc1cc(N)nc(SCC(=O)Nc2ccc3c(c2)OCCCO3)n1	inactive
COc1ccc(C(=O)N2CCN(C(=O)c3ccco3)CC2)cc1OC	inactive
CCOC(=O)c1sc2nccc(N(C)C)c2c1N=CNOCc1c(F)cccc1Cl	inactive
O=C(CSc1nnc(-c2cccs2)n1-c1ccccc1)NCc1ccc2c(c1)OCO2	inactive
COc1cccc(-c2nnc(SCC(=O)Nc3ccc(OC)c(OC)c3)n2N)c1	inactive
CCCc1cc(-c2nc(N)ncc2-c2ccc3c(c2)OCCCO3)c(O)cc1OC	inactive
CCC(CC)C(=O)Nc1cccc(C(=O)N2CCCC2)c1	inactive
CCOC(=O)c1[nH]c2ccccc2c1NC(=O)NC1CCCCC1	inactive
CCOC(=O)CCCNC(=O)COC(=O)CCC(=O)c1ccc(F)cc1	inactive
Cn1c(-c2ccc3nc(N)sc3c2)nc2cc(N)ccc21	inactive
CCOC(=O)COc1ccccc1/C=C\[N+](=O)[O-]	inactive
COc1cc(C=O)ccc1OCCCOc1ccccc1[N+](=O)[O-]	inactive
COc1ccc([N+](=O)[O-])cc1NC(=O)C(C)OC(=O)c1ccccc1C(=O)c1ccc(Cl)cc1 (centres undefined)	inactive
Cc1ccc(S(=O)(=O)N2CCCC2C(=O)OCc2ccco2)cc1 (centres undefined)	inactive
Cc1nc2c(C(=O)NCCC(C)C)c[nH]n2c(=O)c1Cc1ccccc1F	inactive
O=C(CCn1nnc(-c2cccs2)n1)NCc1ccccc1Cl	inactive
Cc1ccc(CCNC(=O)C2CCCN(S(=O)(=O)c3c(C)noc3C)C2)cc1 (centres undefined)	inactive
CC(C)Cn1c(-c2ccccc2)nc2ccccc2c1=O	inactive

Compound	outcome
COc1ccc(Cl)cc1C(=O)CSc1nc(N)cc(N)n1	inactive
COc1ccc(-c2c/c(=N\c3nc(-c4ccccc4)c(C)s3)c3ccccc3o2)cc1O	inactive
Cc1ccccc1OCC(=O)N/N=C/c1ccco1	inactive
O=C(N/N=C/c1ccc(F)cc1)c1cc(-c2ccco2)nc2ccccc12	inactive
Cc1ccc(NC(=O)CO/N=C(\N)c2nonc2N)cc1	inactive
COC(=O)c1ccc(NC(=S)Nc2ccc3ccccc3c2)cc1	inactive
Cn1ccnc1SCC(=O)Nc1sccc1C#N	inactive
NC1=NC2=C(CCCC2)C2(CCCCC2)S1	inactive
CCCCn1c(O)c(C(CC)=Nc2ccc3c(c2)CCC3)c(=O)[nH]c1=O	inactive
CC(C)c1ccc(O)c(NC(=O)c2cncc(Br)c2)c1	inactive
COc1ccccc1N1CCN(c2ccc(-c3ccccc3)nn2)CC1	inactive
Cc1ccccc1Nc1nnc(SCC(=O)NC2CCCc3ccccc32)s1 (centres undefined)	inactive
Cc1[nH]nc2c1C(c1cc(Br)cs1)C(C#N)=C(N)O2 (centres undefined)	inactive
CCCOc1ccc(Cn2cnc3ccccc32)cc1	inactive
O=C(OCC1COc2ccccc2O1)c1ccccc1F (centres undefined)	inactive
CN(C)CCOC(=O)Cc1ccc(Cl)cc1	inactive
CC(=O)N(Cc1ccc(Cl)cc1)c1cnccn1	inactive
C/C(Nc1ccc(F)cc1)=C(/C#N)C(N)=O	inactive
Cc1ccc2c(c1)cc(CN(Cc1ccc3c(c1)OCO3)C(=O)c1cnccn1)c1nnnn12	inactive
Cc1nnc(NC(=O)CSc2ncnc3scc(-c4ccccc4)c23)s1	inactive
O=C(CSc1nnnn1-c1ccccc1)CC(=O)Nc1ccc(Cl)cc1	inactive
O=C(CSc1nnc2c(Cl)cc(Cl)cn12)NC1CCS(=O)(=O)C1 (centres undefined)	inactive
